Measurements taken from PMC7862700, “An all-to-all approach to the identification of sequence-specific readers for epigenetic DNA modifications on cytosine”.

Tests used:
Test in all cases: DAPPL (digital affinity profiling via proximity ligation, sequencing); 10 mM Tris-HCl pH 7.5, 50 mM NaCl, 1 mM DTT, 4% glycerol, room temperature, 30 min; GST-TFs on glutathione beads, 16-mer random dsDNA library, 0.1% formaldehyde crosslink after washing; high values mean tight binding
[1] = biological target: T1, FLI1 (Homo sapiens, UniProt Q01543 1-452); details: protein: recombinant; tags: N-terminal GST; dsDNA, one strand shown
T1 sequence: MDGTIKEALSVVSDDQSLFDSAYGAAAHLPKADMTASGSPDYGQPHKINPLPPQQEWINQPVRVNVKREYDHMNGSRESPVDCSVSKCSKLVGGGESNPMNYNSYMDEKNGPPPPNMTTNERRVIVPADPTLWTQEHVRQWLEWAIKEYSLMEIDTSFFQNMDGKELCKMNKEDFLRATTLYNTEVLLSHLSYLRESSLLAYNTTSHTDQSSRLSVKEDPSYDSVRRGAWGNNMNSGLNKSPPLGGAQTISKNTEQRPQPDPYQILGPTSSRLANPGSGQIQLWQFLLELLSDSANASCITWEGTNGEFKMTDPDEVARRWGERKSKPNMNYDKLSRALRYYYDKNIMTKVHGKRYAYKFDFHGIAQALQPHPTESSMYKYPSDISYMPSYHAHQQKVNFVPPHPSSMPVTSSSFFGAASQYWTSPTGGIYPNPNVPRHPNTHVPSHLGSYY
How it was run: (§1)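 Beads coated with glutathione captured GST-fused human transcription factors that had been expressed in yeast, and the factors were then given DNA barcodes and pooled with a tag-only sample. The pools were incubated with 200 nmole of a random double-stranded 16-mer DNA library in Tris/NaCl/DTT/glycerol buffer for 30 min at room temperature, washed, crosslinked with 0.1% formaldehyde and proximity-ligated with BsaI/T4 ligase at 37 °C for 1 h. PCR amplification and Illumina NextSeq500 sequencing came last. Binding signal is each hexamer's read frequency for a factor divided by its frequency for the tag-only sample.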

[2] = biological target: T2, ELK1 (Homo sapiens, UniProt P19419 1-428); details: protein: recombinant; tags: N-terminal GST; dsDNA, one strand shown
T2 sequence: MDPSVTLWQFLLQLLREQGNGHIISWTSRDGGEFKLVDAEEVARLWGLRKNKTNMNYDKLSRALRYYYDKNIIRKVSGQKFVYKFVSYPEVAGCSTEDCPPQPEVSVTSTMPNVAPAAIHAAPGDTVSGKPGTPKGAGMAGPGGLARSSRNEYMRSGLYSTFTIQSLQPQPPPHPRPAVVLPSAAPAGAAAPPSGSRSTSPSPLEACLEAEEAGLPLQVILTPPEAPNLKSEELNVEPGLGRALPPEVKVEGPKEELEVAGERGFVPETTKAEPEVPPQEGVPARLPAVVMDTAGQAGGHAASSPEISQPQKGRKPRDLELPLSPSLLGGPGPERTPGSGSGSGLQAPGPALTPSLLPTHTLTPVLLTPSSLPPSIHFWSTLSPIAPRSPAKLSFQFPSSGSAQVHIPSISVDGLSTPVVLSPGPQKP
How it was run: as §1

[3] = biological target: T3, GABPA (Homo sapiens, UniProt Q06546 1-454); details: protein: recombinant; tags: N-terminal GST; dsDNA, one strand shown
T3 sequence: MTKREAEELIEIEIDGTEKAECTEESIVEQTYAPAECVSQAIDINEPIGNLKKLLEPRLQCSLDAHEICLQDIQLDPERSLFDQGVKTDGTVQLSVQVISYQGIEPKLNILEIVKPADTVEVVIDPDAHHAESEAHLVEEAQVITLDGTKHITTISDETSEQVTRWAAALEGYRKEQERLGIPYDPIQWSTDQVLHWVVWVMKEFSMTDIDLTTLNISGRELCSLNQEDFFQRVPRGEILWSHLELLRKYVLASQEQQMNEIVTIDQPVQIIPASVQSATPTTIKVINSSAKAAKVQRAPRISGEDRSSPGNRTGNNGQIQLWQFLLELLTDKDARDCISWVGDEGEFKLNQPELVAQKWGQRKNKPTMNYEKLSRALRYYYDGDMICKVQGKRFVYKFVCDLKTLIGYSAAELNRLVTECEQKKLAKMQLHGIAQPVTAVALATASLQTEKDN
How it was run: as §1

[4] = biological target: T4, ERG (Homo sapiens, UniProt P11308 1-479); details: protein: recombinant; tags: N-terminal GST; dsDNA, one strand shown
T4 sequence: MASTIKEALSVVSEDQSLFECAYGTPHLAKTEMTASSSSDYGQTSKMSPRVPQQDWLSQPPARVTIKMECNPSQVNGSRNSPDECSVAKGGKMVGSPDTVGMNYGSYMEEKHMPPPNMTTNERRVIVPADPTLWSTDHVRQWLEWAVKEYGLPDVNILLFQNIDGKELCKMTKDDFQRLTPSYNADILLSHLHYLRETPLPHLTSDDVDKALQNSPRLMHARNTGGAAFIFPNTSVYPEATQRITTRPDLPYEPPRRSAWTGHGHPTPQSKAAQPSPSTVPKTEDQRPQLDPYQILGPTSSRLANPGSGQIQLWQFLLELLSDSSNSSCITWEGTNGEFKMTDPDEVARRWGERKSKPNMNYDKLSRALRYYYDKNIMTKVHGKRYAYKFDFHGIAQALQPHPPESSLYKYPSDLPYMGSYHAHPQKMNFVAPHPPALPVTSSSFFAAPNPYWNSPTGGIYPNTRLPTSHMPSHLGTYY
How it was run: as §1

[5] = biological target: ELF1 (Homo sapiens, UniProt P32519 1-619); details: protein: recombinant; tags: N-terminal GST; dsDNA, one strand shown
Sequence of ELF1 (P32519 whole entry): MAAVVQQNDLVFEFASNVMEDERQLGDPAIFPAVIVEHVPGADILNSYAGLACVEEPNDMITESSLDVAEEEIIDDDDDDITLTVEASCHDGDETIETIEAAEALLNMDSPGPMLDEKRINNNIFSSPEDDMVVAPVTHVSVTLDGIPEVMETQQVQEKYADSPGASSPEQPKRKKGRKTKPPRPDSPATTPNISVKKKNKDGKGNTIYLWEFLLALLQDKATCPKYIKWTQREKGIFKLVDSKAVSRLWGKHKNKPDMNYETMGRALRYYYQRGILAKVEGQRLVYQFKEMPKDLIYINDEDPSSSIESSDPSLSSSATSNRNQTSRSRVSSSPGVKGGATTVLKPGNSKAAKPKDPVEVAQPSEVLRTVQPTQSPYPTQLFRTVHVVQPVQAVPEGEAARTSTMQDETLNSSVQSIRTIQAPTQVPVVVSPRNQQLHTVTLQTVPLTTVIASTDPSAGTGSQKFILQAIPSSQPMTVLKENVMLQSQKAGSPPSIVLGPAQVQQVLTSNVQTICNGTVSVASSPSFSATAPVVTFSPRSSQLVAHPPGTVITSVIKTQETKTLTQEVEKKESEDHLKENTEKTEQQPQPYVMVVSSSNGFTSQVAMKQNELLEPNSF
How it was run: as §1

[6] = biological target: T5, EHF (Homo sapiens, UniProt Q9NZC4 1-300); details: protein: recombinant; tags: N-terminal GST; dsDNA, one strand shown
T5 sequence: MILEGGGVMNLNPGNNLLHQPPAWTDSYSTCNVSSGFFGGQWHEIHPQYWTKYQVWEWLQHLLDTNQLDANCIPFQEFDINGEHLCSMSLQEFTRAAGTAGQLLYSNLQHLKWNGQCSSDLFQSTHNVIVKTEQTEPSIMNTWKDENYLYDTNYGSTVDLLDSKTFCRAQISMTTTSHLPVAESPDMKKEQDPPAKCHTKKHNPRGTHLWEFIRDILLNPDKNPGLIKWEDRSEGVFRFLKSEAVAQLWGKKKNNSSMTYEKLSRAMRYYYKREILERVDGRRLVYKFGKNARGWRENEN
How it was run: as §1

[7] = biological target: SPI1 (Homo sapiens, UniProt P17947 1-270); details: protein: recombinant; tags: N-terminal GST; dsDNA, one strand shown
How it was run: as §1

[8] = biological target: SPIB (Homo sapiens, UniProt Q01892 1-262); details: protein: recombinant; tags: N-terminal GST; dsDNA, one strand shown
Sequence of SPIB (Q01892 whole entry): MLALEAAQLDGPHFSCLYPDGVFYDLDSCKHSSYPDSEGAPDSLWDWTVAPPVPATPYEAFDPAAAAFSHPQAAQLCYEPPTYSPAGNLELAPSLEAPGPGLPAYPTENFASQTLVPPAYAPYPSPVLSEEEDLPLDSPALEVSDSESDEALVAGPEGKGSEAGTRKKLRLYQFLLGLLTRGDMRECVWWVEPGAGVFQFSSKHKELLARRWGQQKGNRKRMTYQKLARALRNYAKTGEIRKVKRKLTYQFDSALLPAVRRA
How it was run: as §1

[9] = biological target: T6, ELK3 (Homo sapiens, UniProt P41970 1-407); details: protein: recombinant; tags: N-terminal GST; dsDNA, one strand shown
T6 sequence: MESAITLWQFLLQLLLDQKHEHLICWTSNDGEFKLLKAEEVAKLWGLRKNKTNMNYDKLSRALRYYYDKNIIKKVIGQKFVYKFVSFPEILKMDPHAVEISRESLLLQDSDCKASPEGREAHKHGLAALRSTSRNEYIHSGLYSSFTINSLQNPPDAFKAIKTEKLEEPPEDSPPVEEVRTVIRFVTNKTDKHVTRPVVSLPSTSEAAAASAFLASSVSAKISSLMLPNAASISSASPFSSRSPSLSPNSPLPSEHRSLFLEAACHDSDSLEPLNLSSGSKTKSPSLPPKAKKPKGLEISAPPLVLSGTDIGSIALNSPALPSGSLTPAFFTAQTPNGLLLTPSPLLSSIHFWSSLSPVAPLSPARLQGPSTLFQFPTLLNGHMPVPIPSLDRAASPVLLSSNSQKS
How it was run: as §1

[10] = biological target: T7, FEV (Homo sapiens, UniProt Q99581 1-238); details: protein: recombinant; tags: N-terminal GST; dsDNA, one strand shown
T7 sequence: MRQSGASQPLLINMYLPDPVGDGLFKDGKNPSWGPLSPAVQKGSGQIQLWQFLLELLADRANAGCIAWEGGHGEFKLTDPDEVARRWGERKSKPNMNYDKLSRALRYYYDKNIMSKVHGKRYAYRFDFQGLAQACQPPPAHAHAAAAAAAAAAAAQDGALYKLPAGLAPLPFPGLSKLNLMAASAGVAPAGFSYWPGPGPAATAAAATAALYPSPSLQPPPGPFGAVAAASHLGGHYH
How it was run: as §1

[11] = biological target: ETV5 (Homo sapiens, UniProt P41161 1-510); details: protein: recombinant; tags: N-terminal GST; dsDNA, one strand shown
Sequence of ETV5 (P41161 whole entry): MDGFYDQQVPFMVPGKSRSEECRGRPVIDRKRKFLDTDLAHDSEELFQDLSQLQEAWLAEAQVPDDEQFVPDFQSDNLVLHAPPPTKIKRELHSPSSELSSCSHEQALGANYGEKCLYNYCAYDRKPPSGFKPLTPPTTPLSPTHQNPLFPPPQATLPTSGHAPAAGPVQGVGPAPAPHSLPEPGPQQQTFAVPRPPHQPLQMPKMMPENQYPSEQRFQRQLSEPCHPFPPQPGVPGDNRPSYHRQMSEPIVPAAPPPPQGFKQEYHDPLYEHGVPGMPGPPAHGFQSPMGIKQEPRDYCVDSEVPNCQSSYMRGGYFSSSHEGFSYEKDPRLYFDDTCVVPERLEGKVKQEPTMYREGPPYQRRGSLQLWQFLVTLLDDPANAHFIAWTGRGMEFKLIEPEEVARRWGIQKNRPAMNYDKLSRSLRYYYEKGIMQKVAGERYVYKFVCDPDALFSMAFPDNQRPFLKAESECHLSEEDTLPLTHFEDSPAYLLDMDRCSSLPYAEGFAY
How it was run: as §1

[12] = biological target: HSF1 (Homo sapiens, UniProt Q00613 1-529); details: protein: recombinant; tags: N-terminal GST; chain copies: 3; dsDNA, one strand shown
Sequence of HSF1 (Q00613 whole entry): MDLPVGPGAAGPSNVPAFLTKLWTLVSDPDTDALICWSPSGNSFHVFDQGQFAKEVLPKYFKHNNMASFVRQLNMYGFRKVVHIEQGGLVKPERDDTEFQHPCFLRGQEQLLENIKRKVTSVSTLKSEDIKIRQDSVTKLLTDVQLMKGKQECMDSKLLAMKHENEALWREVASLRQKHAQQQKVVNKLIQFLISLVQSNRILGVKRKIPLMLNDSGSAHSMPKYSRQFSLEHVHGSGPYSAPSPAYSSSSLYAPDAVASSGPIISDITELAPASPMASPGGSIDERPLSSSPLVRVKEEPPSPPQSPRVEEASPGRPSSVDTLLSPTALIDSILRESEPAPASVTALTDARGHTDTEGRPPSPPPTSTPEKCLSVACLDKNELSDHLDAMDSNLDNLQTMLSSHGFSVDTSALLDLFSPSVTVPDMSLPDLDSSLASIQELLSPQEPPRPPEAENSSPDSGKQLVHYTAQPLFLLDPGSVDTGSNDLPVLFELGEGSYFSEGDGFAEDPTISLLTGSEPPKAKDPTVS
How it was run: as §1

[13] = biological target: T8, SPIC (Homo sapiens, UniProt Q8N5J4 1-248); details: protein: recombinant; tags: N-terminal GST; dsDNA, one strand shown
T8 sequence: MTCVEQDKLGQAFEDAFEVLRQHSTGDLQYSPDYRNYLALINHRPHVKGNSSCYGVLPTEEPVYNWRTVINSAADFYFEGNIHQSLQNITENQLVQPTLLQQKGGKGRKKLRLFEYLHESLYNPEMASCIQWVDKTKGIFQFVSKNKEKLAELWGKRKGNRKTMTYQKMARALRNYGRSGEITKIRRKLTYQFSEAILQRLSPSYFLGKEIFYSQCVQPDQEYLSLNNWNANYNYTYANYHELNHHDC
How it was run: as §1

[14] = biological target: ELF4 (Homo sapiens, UniProt Q99607 1-663); details: protein: recombinant; tags: N-terminal GST; dsDNA, one strand shown
Sequence of ELF4 (Q99607 whole entry): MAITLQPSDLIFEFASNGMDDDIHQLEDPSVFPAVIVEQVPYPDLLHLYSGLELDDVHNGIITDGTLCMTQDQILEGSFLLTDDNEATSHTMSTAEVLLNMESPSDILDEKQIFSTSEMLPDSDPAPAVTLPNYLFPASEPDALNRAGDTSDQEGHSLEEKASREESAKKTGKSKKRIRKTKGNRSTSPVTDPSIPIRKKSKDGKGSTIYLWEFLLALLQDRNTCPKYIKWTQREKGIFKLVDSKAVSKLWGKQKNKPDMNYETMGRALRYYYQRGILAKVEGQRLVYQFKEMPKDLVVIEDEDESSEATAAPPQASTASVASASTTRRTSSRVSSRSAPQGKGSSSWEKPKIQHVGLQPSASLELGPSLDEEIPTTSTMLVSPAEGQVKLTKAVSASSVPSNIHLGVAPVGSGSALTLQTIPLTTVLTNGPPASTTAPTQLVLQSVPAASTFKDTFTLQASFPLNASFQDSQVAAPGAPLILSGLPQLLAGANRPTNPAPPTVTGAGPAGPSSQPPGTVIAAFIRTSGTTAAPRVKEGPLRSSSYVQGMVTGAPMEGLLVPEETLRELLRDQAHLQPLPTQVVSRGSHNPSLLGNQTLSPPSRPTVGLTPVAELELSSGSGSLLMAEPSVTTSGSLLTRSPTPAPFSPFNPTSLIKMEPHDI
How it was run: as §1

[15] = biological target: T9, ELK4 (Homo sapiens, UniProt P28324-2 1-405); details: protein: recombinant; tags: N-terminal GST; dsDNA, one strand shown
T9 sequence: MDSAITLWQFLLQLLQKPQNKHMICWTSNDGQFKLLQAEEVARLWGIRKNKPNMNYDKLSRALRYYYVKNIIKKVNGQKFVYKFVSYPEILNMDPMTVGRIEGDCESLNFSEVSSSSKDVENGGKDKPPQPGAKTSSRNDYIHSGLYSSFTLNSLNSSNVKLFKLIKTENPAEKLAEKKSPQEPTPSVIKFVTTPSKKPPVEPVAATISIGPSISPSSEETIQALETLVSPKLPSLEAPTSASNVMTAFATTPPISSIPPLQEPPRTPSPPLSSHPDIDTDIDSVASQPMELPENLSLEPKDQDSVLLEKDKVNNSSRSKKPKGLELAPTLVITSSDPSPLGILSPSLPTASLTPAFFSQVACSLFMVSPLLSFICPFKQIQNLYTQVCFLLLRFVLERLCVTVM
How it was run: as §1

[16] = biological target: T10, ETV2 (Homo sapiens, UniProt O00321 1-342); details: protein: recombinant; tags: N-terminal GST; dsDNA, one strand shown
T10 sequence: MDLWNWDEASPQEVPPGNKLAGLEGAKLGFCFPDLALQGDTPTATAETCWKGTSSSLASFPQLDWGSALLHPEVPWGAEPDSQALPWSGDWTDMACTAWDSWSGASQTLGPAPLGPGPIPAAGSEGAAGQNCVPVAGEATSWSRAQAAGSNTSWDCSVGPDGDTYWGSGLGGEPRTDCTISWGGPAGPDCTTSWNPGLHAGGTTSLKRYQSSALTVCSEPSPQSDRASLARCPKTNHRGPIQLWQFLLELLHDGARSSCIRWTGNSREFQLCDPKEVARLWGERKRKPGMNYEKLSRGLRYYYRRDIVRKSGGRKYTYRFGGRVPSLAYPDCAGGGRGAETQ
How it was run: as §1

[17] = biological target: T11, ELF3 (Homo sapiens, UniProt P78545 1-371); details: protein: recombinant; tags: N-terminal GST; dsDNA, one strand shown
T11 sequence: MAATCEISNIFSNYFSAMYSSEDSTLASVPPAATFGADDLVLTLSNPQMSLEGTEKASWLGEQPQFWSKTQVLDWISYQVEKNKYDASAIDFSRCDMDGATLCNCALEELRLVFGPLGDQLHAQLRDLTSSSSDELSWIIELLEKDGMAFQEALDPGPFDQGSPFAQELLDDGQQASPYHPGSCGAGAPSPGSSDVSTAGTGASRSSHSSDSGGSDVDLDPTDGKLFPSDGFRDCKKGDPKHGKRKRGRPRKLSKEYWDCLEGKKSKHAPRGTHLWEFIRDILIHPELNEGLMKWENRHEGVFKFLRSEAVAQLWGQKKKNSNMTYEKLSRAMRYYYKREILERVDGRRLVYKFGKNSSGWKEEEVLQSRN
How it was run: as §1

[18] = biological target: CRX (Homo sapiens, UniProt O43186 1-299); details: protein: recombinant; tags: N-terminal GST; dsDNA, one strand shown
Sequence of CRX (O43186 whole entry): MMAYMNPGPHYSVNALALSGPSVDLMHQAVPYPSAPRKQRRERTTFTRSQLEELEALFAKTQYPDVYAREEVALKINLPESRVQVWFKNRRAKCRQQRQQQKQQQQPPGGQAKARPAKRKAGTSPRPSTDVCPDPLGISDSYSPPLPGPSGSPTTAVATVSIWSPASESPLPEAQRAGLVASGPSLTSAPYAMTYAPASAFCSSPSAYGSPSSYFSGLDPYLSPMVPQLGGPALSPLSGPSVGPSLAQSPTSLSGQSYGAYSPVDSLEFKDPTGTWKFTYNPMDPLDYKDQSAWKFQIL
How it was run: as §1

[19] = biological target: ETV1 (Homo sapiens, UniProt P50549 1-477); details: protein: recombinant; tags: N-terminal GST; dsDNA, one strand shown
Sequence of ETV1 (P50549 whole entry): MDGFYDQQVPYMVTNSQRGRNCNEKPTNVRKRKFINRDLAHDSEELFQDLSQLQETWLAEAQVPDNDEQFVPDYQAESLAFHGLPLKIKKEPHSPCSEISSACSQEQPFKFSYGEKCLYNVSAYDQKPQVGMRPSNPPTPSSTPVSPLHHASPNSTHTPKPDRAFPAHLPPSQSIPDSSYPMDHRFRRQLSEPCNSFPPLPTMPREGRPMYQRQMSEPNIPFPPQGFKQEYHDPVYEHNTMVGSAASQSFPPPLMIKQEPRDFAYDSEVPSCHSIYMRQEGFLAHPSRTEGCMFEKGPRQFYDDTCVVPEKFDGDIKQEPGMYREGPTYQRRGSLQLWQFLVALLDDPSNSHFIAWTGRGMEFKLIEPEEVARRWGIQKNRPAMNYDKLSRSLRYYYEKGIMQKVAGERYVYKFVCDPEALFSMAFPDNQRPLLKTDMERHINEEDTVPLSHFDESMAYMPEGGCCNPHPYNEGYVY
How it was run: as §1

TGTCTT
binding signal [1]: 1.29 fold enrichment (6-mer frequency, TF over GST control) | binding signal [2]: 1.2 fold enrichment (6-mer frequency, TF over GST control) | binding signal [3]: 1.38 fold enrichment (6-mer frequency, TF over GST control) | binding signal [4]: 1.34 fold enrichment (6-mer frequency, TF over GST control) | binding signal [5]: 1.35 fold enrichment (6-mer frequency, TF over GST control) | binding signal [6]: 1.31 fold enrichment (6-mer frequency, TF over GST control) | binding signal [7]: 1.2 fold enrichment (6-mer frequency, TF over GST control) | binding signal [8]: 1.26 fold enrichment (6-mer frequency, TF over GST control) | binding signal [9]: 1.38 fold enrichment (6-mer frequency, TF over GST control) | binding signal [10]: 1.27 fold enrichment (6-mer frequency, TF over GST control) | binding signal [11]: 1.24 fold enrichment (6-mer frequency, TF over GST control) | binding signal [12]: 1.13 fold enrichment (6-mer frequency, TF over GST control) | binding signal [13]: 1.39 fold enrichment (6-mer frequency, TF over GST control) | binding signal [14]: 1.19 fold enrichment (6-mer frequency, TF over GST control) | binding signal [15]: 1.17 fold enrichment (6-mer frequency, TF over GST control) | binding signal [16]: 1.18 fold enrichment (6-mer frequency, TF over GST control) | binding signal [17]: 1.25 fold enrichment (6-mer frequency, TF over GST control) | binding signal [18]: 1.3 fold enrichment (6-mer frequency, TF over GST control) | binding signal [19]: 1.24 fold enrichment (6-mer frequency, TF over GST control)
